PubChem BioAssay AID1159580 (chemical genetic matrix, 2015)
Values joined by “and” are separate entries in the source; they are usually repeats but may differ in a detail not shown here. Equal values may be shown once. Screen size: about 5,500 compounds; about 2,000 (36%) were called active. Not shown: some 18% with an inconclusive outcome. Rule as the data show it: active = normalized growth mostly below about 0.91 (no sharp cut-off); inconclusive = no clear call, values can overlap the other calls; inactive = mostly above about 0.92. The list shows a part of the results. Where a SMILES comes first, the peptide text is derived from it. Bridges are numbered along the chain shown (N, C = ends). [ ]: non-standard residue; d: D form. The star is where a group is joined. ξ: configuration not given here. ξDab(CH2SO3H) = NC(CCNCS(=O)(=O)O)C(=O)O; Heptanoyl(6-Me) = CC(C)CCCCC(=O)*; Dab = NCC[CH](N)C(=O)O

Assay: chemical genetic growth profiling, strain panel (AID 1159580);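 also: tested at 20 µM; growth read once vehicle control cultures reached saturation at 30 °C; 1 = growth at the plate median or of vehicle wells; lower values mean less growth of the strain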
Details: S. cerevisiae deletion strains, growth OD

Measured: normalized growth

CCC(C)C1NC(=O)C(CCNCS(=O)(=O)O)NC(=O)C(NC(=O)C(CCNCS(=O)(=O)O)NC(=O)C(NC(=O)C(CCNCS(=O)(=O)O)NC(=O)CCCCC(C)C)C(C)O)CCNC(=O)C(C(C)O)NC(=O)C(CCNCS(=O)(=O)O)NC(=O)C(CCNCS(=O)(=O)O)NC(=O)C(C(C)CC)NC1=O (stereo unspecified) ({Heptanoyl(6-Me)}-[ξDab(CH2SO3H)]T[ξDab(CH2SO3H)][Dab][ξDab(CH2SO3H)]II[ξDab(CH2SO3H)][ξDab(CH2SO3H)]T; lactam 4-C; configuration not given here)
inactive: locus YAL013W, strain DEP1, hits give low values 1 | locus YAL021C, strain ccr4, hits give low values 0.93 | locus YAL026C, strain drs2, hits give low values 0.989 | locus YAL030W, strain snc1, hits give low values 0.99 | locus YBL061C, strain skt5, hits give low values 0.981 | locus YBR009C, strain hhf1, hits give low values 0.971 | locus YBR021W, strain FUR4, hits give low values 1.02 | locus YBR023C, strain chs3, hits give low values 0.985 | locus YBR171W, strain sec66, hits give low values 0.995 | locus YBR229C, strain ROT2, hits give low values 0.987 | locus YBR231C, strain swc5, hits give low values 1 | locus YBR279W, strain paf1, hits give low values 1 | locus YCL011C, strain gbp2, hits give low values 0.996 | locus YCL016C, strain dcc1, hits give low values 0.994 | locus YCL029C, strain bik1, hits give low values 0.955 | locus YCL061C, strain MRC1, hits give low values 0.996 | locus YCL069W, strain vba3, hits give low values 0.978 | locus YCR088W, strain abp1, hits give low values 0.976 | locus YDL005C, strain med2, hits give low values 1.01 | locus YDL035C, strain GPR1, hits give low values 0.989 | locus YDL040C, strain nat1, hits give low values 0.972 | locus YDL074C, strain BRE1, hits give low values 1 | locus YDL101C, strain DUN1, hits give low values 0.992 | locus YDL134C, strain PPH21, hits give low values 0.993 | locus YDL185W, strain tfp1, hits give low values 0.935 | locus YDL192W, strain arf1, hits give low values 0.965 | locus YDR001C, strain nth1, hits give low values 0.992 | locus YDR069C, strain doa4, hits give low values 0.961 | locus YDR101C, strain arx1, hits give low values 0.983 | locus YDR137W, strain rgp1, hits give low values 1.03 | locus YDR150W, strain NUM1, hits give low values 0.97 | locus YDR159W, strain sac3, hits give low values 0.95 | locus YDR162C, strain NBP2, hits give low values 0.98 | locus YDR195W, strain ref2 0.946 | locus YDR297W, strain sur2, hits give low values 0.998 | locus YDR318W, strain mcm21, hits give low values 0.956 | locus YDR334W, strain swr1, hits give low values 0.959 | locus YDR335W, strain msn5, hits give low values 0.984 | locus YDR388W, hits give low values 0.972 | locus YDR392W, strain spt3, hits give low values 1.02 | locus YDR502C, strain sam2, hits give low values 0.976 | locus YEL003W, strain gim4, hits give low values 0.996 | locus YEL037C, strain rad23, hits give low values 0.969 | locus YEL061C, strain CIN8 (second series), hits give low values 0.978 | locus YEL061C, strain CIN8, hits give low values 0.982 | locus YER015W, strain faa2, hits give low values 0.996 | locus YER016W, strain bim1, hits give low values 0.997 | locus YER110C, hits give low values 0.98 | locus YER111C, strain swi4, hits give low values 1 | locus YER155C, strain BEM2 (second series), hits give low values 1.01 | locus YER155C, strain BEM2, hits give low values 0.984 | locus YER167W, strain BCK2, hits give low values 0.964 | locus YFR010W, strain ubp6, hits give low values 0.979 | locus YGL078C, strain dbp3, hits give low values 0.968 | locus YGL086W, strain mad1, hits give low values 0.972 | locus YGL167C, strain pmr1, hits give low values 0.967 | locus YGL173C, strain kem1, hits give low values 0.984 | locus YGL227W, strain vid30, hits give low values 0.988 | locus YGL240W, strain doc1, hits give low values 1 | locus YGL248W, strain PDE1, hits give low values 0.988 | locus YGL253W, strain hxk2, hits give low values 0.993 | locus YGR078C, strain PAC10, hits give low values 0.999 | locus YGR135W, strain pre9, hits give low values 0.988 | locus YGR229C, strain SMI1, hits give low values 1.01 | locus YGR252W, strain gcn5, hits give low values 1.1 | locus YHR013C, strain ard1, hits give low values 0.978 | locus YHR027C, strain rpn1, hits give low values 1 | locus YHR030C, strain SLT2, hits give low values 0.98 and 1.01 | locus YHR079C, strain IRE1 (second series), hits give low values 0.966 | locus YHR079C, strain IRE1, hits give low values 0.971 | locus YHR094C, strain hxt1, hits give low values 0.952 | locus YHR129C, strain ARP1, hits give low values 0.98 | locus YHR142W, strain chs7, hits give low values 0.982 | locus YHR200W, strain rpn10, hits give low values 0.951 | locus YIL066C, strain RNR3, hits give low values 0.977 | locus YIL073C, strain SPO22, hits give low values 0.975 | locus YIL125W, strain kgd1, hits give low values 0.969 | locus YIR030C, strain dcg1, hits give low values 0.967 | locus YJL092W, strain hpr5, hits give low values 0.987 | locus YJL095W, strain BCK1 (second series), hits give low values 0.987 | locus YJL095W, strain BCK1, hits give low values 0.974 and 0.981 | locus YJL115W, strain asf1, hits give low values 0.975 | locus YJL129C, strain trk1, hits give low values 1.08 | locus YJL134W, strain LCB3, hits give low values 0.976 | locus YJL154C, strain vps35, hits give low values 0.98 | locus YJL164C, strain tpk1, hits give low values 0.994 | locus YJL166W, strain qcr8, hits give low values 0.986 | locus YJL168C, strain set2, hits give low values 0.966 | locus YJL187C, strain SWE1 (second series), hits give low values 0.978 | locus YJR043C, strain POL32, hits give low values 1 | locus YJR066W, strain TOR1, hits give low values 0.97
